test system: Escherichia coli ED1a; assay: growth AUC relative to DMSO control (median of replicates) (fraction); higher = more growth (less inhibition), active = hit call of the paper; conditions: 20 µM; 24 h;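 active = AUC reduced over 20% with Padj below 0.05 in at least 2 of 3 replicates; inactive = otherwise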
In short: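 For each compound at 20 µM (1% DMSO), gut bacterial monocultures seeded at OD600 0.05 grew anaerobically in mGAM at 37 °C in round-bottom 96-well plates. Hourly OD600 readings over 24 h gave growth curves whose minimum OD was set to 0. Area under these curves was normalised to the plate median of solvent-only wells, or to row and column medians on the industrial chemical plate. Values are medians of three biological replicates grown on separate days.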

Growth AUC, inactive:
N#Cc1cc(Cl)c(O)c(Cl)c1 0.926, CCc1cccc(C)c1N(C(=O)C(=O)O)C(C)COC (centres undefined) 0.992, CCC([O-])=C1C(=O)CC(C(=O)[O-])CC1=O.[Ca+2] (centres undefined) 1, COC1CCC2(CC1)NC(=O)C(c1cc(C)ccc1C)C2O (centres undefined) 1.03, O.O=C(Nc1ccc(Cl)c(Cl)c1)Nc1cc(Cl)ccc1Oc1ccc(Cl)cc1S(=O)(=O)[O-].[Na+] 1.06, NC(=O)c1nn(-c2c(Cl)cc(C(F)(F)F)cc2Cl)c(N)c1S(=O)C(F)(F)F (centres undefined) 0.964, Cc1nn(C)c(F)c1C(=O)Nc1ccccc1C(C)CC(C)C (centres undefined) 1.02, CCOC(=O)c1nc(C(Cl)(Cl)Cl)n(-c2ccc(Cl)cc2Cl)n1 1, CCCCOCN(C(=O)CS(=O)(=O)[O-])c1c(CC)cccc1CC.[Na+] 0.973, CCc1cccc(CC)c1N(COC)C(=O)CS(=O)(=O)[O-].[Na+] 0.979, CCN(CC)C(=O)c1cccc(C)c1 1, COC(=O)c1c(Cl)ccc(Cl)c1OC 1.04, CCN(CC)c1nc(C)cc(=O)[nH]1 0.995, CC(C)CNC(=O)N1CCNC1=O 1.02, COC(=O)c1ccccc1S(=O)(=O)NC(=O)n1nc(OCC(C)O)n(C)c1=O (centres undefined) 0.99, CCCNCCOc1c(Cl)cc(Cl)cc1Cl 0.944, CCCCCCCC/C=C\CCCCCCCCCCCC(=O)O 1.02, S=C([S-])NCCNC(=S)[S-].S=C([S-])NCCNC(=S)[S-].[Mn+2].[Zn+2] 0.996, Cc1cc(C)cc(OCC(C)Nc2nc(N)nc(C(C)(C)F)n2)c1 (centres undefined) 0.948, CCOc1ccc(C2(C(=O)OC(C#N)c3cccc(Oc4ccccc4)c3)CC2(Cl)Cl)cc1 (centres undefined) 1.01, CCNc1nc(NCC)nc(OC)n1 1.03, O=c1cccc2n1CCn1c-2cccc1=O 0.992, CCOCOc1ccc(C(=O)Nc2cccc(Cl)c2Cl)cc1 0.977, Cn1cc(C(=O)Nc2ccccc2-c2cc(F)c(F)c(F)c2)c(C(F)F)n1 0.985, CCOCN(C(=O)C(=O)O)c1c(C)cccc1CC 1, NC(Cn1cncn1)C(=O)O (centres undefined) 0.966, N#Cc1ccc(CC(=NNC(=O)Nc2ccc(OC(F)(F)F)cc2)c2cccc(C(F)(F)F)c2)cc1 (mixture of isomers) 0.986, C=O 1.03, COC(=O)c1ccc(C(=O)OC)cc1 1, N#Cc1c(N)nc(NC2CC2)nc1N 0.991, C#CCN(C)c1c(C#N)cnn1-c1nn2c(c1Cl)CCCC2 0.999, NS(=O)(=O)[O-].[NH4+] 1.03, O=C(O)Cc1c[nH]c2ccccc12 1, CCc1nc2ncnn2c(N)c1CCCC(=O)O.Cl 1.02, Cc1cc(C)cc(O)c1 0.953, CCOC(=O)/C(Cl)=C/c1cc(N2C(=O)C3=C(CCCC3)C2=O)ccc1Cl 1, c1ccc2c(c1)Cc1ccccc1-2 1.03, CCSc1nc(NC(C)C)nc(NC(C)C)n1 1.01, c1ccc2cc3ccccc3cc2c1 0.987

Source: the supplement of paper PMC12669032
